Here are results for 23 compounds from PubChem BioAssay (NCATS).

Values without a mark were called inactive. Results filed as inconclusive are left out. Active and inactive are the calls of the source. The call rests on the fitted dose curve; in most records, active means well fitted curve in the direction sought with a large enough effect; inconclusive means small, poorly fitted or top-dose-only effect, or another doubt; inactive means no such curve, though single readings can be large; an effect the other way counts as inactive or inconclusive.

In assay [1] the target is Glutathione peroxidase 1 (Homo sapiens) (UniProt P07203). As to the kind of experiment: Primary qHTS Assay for Inhibitors of Recombinant Selenoprotein Glutathione Peroxidase 1 (GPX1) (AID 1845191). Further: nearly all actives have a fitted effect of over 65% in size. The procedure, abridged: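 NADPH consumption tracked by fluorescence at 340/450 nm between t=0 and t=15 min, room temperature. Final mix: 10 nM GPX1, 100 nM glutathione reductase, 1 mM GSH, 0.5 mM NADPH, 0.5 mM cumene hydroperoxide, 0.01% BSA; 30 min compound–enzyme preincubation.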
On the technique in general: qHTS replaces the single test concentration by a dilution series.

Assay [2] addresses Phospholipid hydroperoxide glutathione peroxidase GPX4 (Homo sapiens) (UniProt P36969). As to the kind of experiment: Primary qHTS Assay for Inhibitors of Recombinant Selenoprotein Glutathione Peroxidase 4 (GPX4) (AID 1845192). Further: nearly all actives have a fitted effect of over 65% in size. In short, it runs like this: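 NADPH consumption followed by fluorescence at 340/450 nm, t=0 and after 15 min at room temperature. Reaction started with cumene hydroperoxide (0.5 mM final) after 30 min compound–GPX4 preincubation; final 200 nM GPX4, 100 nM GR, 1 mM GSH, 0.5 mM NADPH.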

Assay [3] addresses Luciferin 4-monooxygenase (Photinus pyralis) (UniProt P08659). Nature of the assay: Primary firefly luciferase (FLuc) qHTS assay for identification of artifact compounds. (AID 1845220). Further: nearly all actives have a fitted effect of over 60% in size. Further: potency means the concentration at half of the fitted maximal effect. The procedure, abridged: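 Compounds sat 15 min at room temperature with 10 uM luciferin and 10 uM ATP (pH 7.6 Tris acetate). Firefly luciferase (10 nM final) was then added, and luminescence was read 5 min later. Data normalized to no-enzyme and DMSO controls were Hill-fitted.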

Assay [4] can be described thus: Primary fluorescence-based thiol-reactive (MSTI) qHTS assay for identification of artifact compounds. (AID 1845221). Further: nearly all actives have a fitted effect of over 65% in size. Further: potency means the concentration at half of the fitted maximal effect. The procedure, abridged: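 Probe: MSTI 4 uM, PBS pH 7.4, 2% DMSO. Incubation 1 h, RT, light-protected. Readout fluorescence 525/598 nm.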
Assay [5] concerns Nanoluciferase (engineered Oplophorus gracilirostris luciferase). Nature of the assay: Primary Nanoluciferase (NLuc) qHTS assay for identification of artifact compounds. (AID 1845222). Further: series mostly up to about 54 µM. The procedure, abridged:
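Luminescence from secreted NLuc (filtered, 1:55-diluted S16 cell medium) read 5 min after Nano-Glo substrate; compounds preincubated 15 min, RT. Hill fits of inhibition normalized to DMSO and no-enzyme.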

The nature of assay [6]: Primary redox qHTS assay for identification of artifact compounds. (AID 1845223). In short, it runs like this: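 Redox-cycling detection via DTT (250 uM final) oxidation coupled to Amplex Red (25 uM)/HRP (250 mU/mL) in HBSS. 15 min preincubation plus 30 min after DTT, room temperature. Ex/Em 525/598 nm; 4-parameter Hill fit against DMSO and 10 uM DA3003.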

Glutathione peroxidase 1 (Homo sapiens), sequence (P07203 whole entry, looked up): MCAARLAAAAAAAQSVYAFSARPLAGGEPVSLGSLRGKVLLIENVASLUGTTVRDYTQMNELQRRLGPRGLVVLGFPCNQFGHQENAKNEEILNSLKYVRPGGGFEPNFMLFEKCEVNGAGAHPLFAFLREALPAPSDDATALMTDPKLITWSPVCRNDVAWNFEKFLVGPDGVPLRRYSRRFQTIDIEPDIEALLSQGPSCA
Phospholipid hydroperoxide glutathione peroxidase GPX4 (Homo sapiens), sequence (P36969 whole entry, looked up): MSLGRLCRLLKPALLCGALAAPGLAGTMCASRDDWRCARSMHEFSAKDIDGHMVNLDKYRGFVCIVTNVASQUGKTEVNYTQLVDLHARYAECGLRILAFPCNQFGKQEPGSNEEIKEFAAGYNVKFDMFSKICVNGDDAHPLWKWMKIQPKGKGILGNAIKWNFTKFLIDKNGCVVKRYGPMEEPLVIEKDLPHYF

Consider `COC(=O)CC(O)CC(O)/C=C/c1c(C)ccc2c1C(OC(C)=O)CC(C)C2` (stereo not drawn), for which the Potency result in assay [1], in assay [2], in assay [3], in assay [4], in assay [5] and in assay [6] was “inactive” each time.

`C[C@@H](N[C@H]1CCCC[C@@H]1NC(=O)c1ccc(Cl)cc1)c1cccc2ccccc12`: the Potency entry in assay [1], in assay [2], in assay [3], in assay [4], in assay [5] and in assay [6] was “inactive” in each case.

Take `CCC(C)C(=O)O[C@H]1[C@@H](OC(=O)c2ccoc2)C[C@](C)(O)[C@]23OC(C)(C)[C@H](C[C@H](OC(=O)c4ccoc4)[C@]12COC(C)=O)[C@H]3OC(C)=O` (stereo partly drawn): the Potency entry in assay [1], in assay [2], in assay [3], in assay [4], in assay [5] and in assay [6] was “inactive” in each case.

Regarding `COc1ccc(C2=NC(c3ccc(Cl)cc3)C(c3ccc(Cl)cc3)N2C(=O)N2CCNC(=O)C2)c(OC(C)C)c1` (stereo not drawn), the Potency result in assay [1], in assay [2], in assay [3], in assay [4], in assay [5] and in assay [6] was “inactive” each time.

Take `COc1ccc(S(=O)(=O)Nc2cc(Cl)cc(Cl)c2OC)cc1N1CCNCC1`: the Potency entry in assay [1], in assay [2], in assay [3], in assay [4], in assay [5] and in assay [6] was “inactive” in each case.

On to `COc1c2c(nc3occc13)C(CC=C(C)C)(OC)C(O)CC2` (stereo not drawn), for which the Potency result in assay [1], in assay [2], in assay [3], in assay [4], in assay [5] and in assay [6] was “inactive” throughout.

Regarding `CC(C)(O)C(=O)N1CCN(c2ccc(C(F)(F)F)c(C3=C(c4c[nH]c5ccccc45)C(=O)NC3=O)c2)CC1`, the Potency result in assay [1], in assay [2], in assay [3], in assay [5] and in assay [6] was “inactive” in each case. Also, the Potency in assay [4] was 3.36 µM (active).

In the case of `COc1cc(/C=N\NC(=O)c2ccc3c(c2)OCO3)ccc1OCc1ccccc1`, the Potency entry in assay [1], in assay [2], in assay [3], in assay [4], in assay [5] and in assay [6] was “inactive” throughout.

`COc1ccc(CCO[C@@H]2O[C@H](CO[C@H]3OC[C@](O)(CO)[C@H]3O)[C@@H](OC(=O)/C=C/c3ccc(O)c(O)c3)[C@H](O[C@@H]3O[C@@H](C)[C@H](O)[C@@H](O)[C@H]3O)[C@H]2O)cc1OC`: the Potency entry in assay [1], in assay [2], in assay [3], in assay [5] and in assay [6] was “inactive” each time. In assay [4], the Potency is 1.58 µM (active).

As to `COc1c(C(O)CC(C)C)ccc2c1C(=O)OCc1cc(C)cc(O)c1O2` (stereo not drawn), the Potency entry in assay [1], in assay [2], in assay [3], in assay [4], in assay [5] and in assay [6] was “inactive” throughout.

On to `C=C(C)Cn1c(SCC(=O)c2cccs2)nc2sc3c(c2c1=O)CCCC3`, for which the Potency result in assay [1], in assay [2], in assay [3], in assay [4], in assay [5] and in assay [6] was “inactive” throughout.

For the compound `C=CC(=O)Nc1cc(-n2c(=O)ccc3cnc4ccc(-c5ccc(NS(C)(=O)=O)cc5)cc4c32)ccc1C`, the Potency entry in assay [1], in assay [2], in assay [3], in assay [4], in assay [5] and in assay [6] was “inactive” throughout.

For `CCN1CCN(Cc2ccc(NC(=O)c3ccc(C)c(Oc4ncnc5[nH]c(C)cc45)c3)cc2C(F)(F)F)CC1`, the Potency entry in assay [1], in assay [2], in assay [3], in assay [4], in assay [5] and in assay [6] was “inactive” throughout.

In the case of `Cc1ccc(C(=O)Nc2ccc(CN3CCN(C)CC3)c(C(F)(F)F)c2)cc1C#Cc1cnc2[nH]ncc2c1`, the Potency entry in assay [1], in assay [2], in assay [4], in assay [5] and in assay [6] was “inactive” throughout. Further, the Potency in assay [3] is 23.9 µM (active).

With `C=C1CC[C@@H](O)[C@]2(C)C[C@H]3OC(=O)C(=C)[C@H]3CC12` (stereo partly drawn), the Potency entry in assay [1], in assay [2], in assay [3], in assay [4], in assay [5] and in assay [6] was “inactive” in each case.

Regarding `C=C1C(=O)OC2/C=C(\C)CC/C=C(\C)CC(OC(C)=O)C12` (stereo not drawn), the Potency entry in assay [1], in assay [2], in assay [3], in assay [4], in assay [5] and in assay [6] was “inactive” throughout.

Take `COc1cc(C(C)C)c(Oc2cnc(N)nc2N)cc1I`: the Potency result in assay [1], in assay [2], in assay [3], in assay [4], in assay [5] and in assay [6] was “inactive” each time.

`CC(=O)O[C@@H]1[C@@H](OC(C)=O)[C@H](C)O[C@@H](O[C@H]2[C@@H]3C=CO[C@@H](O[C@@H]4O[C@H](CO)[C@@H](O)[C@H](O)[C@H]4O)[C@@H]3[C@@]3(CO)O[C@@H]23)[C@@H]1OC(=O)/C=C/c1ccccc1`: the Potency entry in assay [1], in assay [2], in assay [3], in assay [4], in assay [5] and in assay [6] was “inactive” in each case.

With `CCN(CC)C(=O)c1ccc(Nc2nc(OCC3CCCCC3)c3[nH]cnc3n2)cc1`, the Potency result in assay [1], in assay [2], in assay [3], in assay [4], in assay [5] and in assay [6] was “inactive” each time.

For `COc1cccc(OCCCN)c1-c1cc(Nc2cnc(C#N)cn2)n[nH]1`, the Potency entry in assay [1], in assay [2], in assay [3], in assay [4], in assay [5] and in assay [6] was “inactive” throughout.

`COC1CCN(C(=O)c2cc(Cc3n[nH]c(=O)c4ccccc34)ccc2F)CC1`: the Potency result in assay [1], in assay [2], in assay [3], in assay [4], in assay [5] and in assay [6] was “inactive” in each case.

In the case of `Cc1cc2ncc(C(=O)NCC(C)(C)NCC(=O)N3CCC[C@H]3C#N)cn2n1`, the Potency result in assay [1], in assay [2], in assay [3], in assay [4], in assay [5] and in assay [6] was “inactive” each time.

`O=C1COc2nccc(-c3ccccc3F)c2CN1Cc1cc(C(F)(F)F)cc(C(F)(F)F)c1`: the Potency entry in assay [1], in assay [2], in assay [3], in assay [4], in assay [5] and in assay [6] was “inactive” in each case.
